Laboratory results: the supplement of paper PMC10849652
Targets with a hit are over-represented here; the source holds about 8,800 in all. About 0.5% of all pairs of compound and target were hits. A number with no mark means an inactive call.

Key:
Experiment in all cases: log2 fold change, soluble protein after heating vs DMSO (PISA); higher = thermal stabilisation; K562 lysate, 10 uM; active = over 0.2 and 3.5 SD of the protein, either way, in both replicates (recomputed)
ibrutinib = compound: C=CC(=O)N1CCC[C@@H](n2nc(-c3ccc(Oc4ccccc4)cc3)c3c(N)ncnc32)C1 [ibrutinib]
Outline: (§1)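 Thermal stability, expressed as log-two fold change relative to solvent controls, is given from duplicates. Crude K562 extract in PBS pH 7.4 with 1 mM MgCl2, at 1 mg/mL protein, was treated with 10 μM compound for 30 min and heated in aliquots for 3 min across 48°C-58°C. After pooling, adjustment to 0.5% NP-40 at 4°C and centrifugation at 21,000xg for 90 min, supernatant protein was measured by TMTpro 16plex LC-MS/MS with channel sums equalised.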

[1] = compound: CC(=O)c1cnc2ccc(-c3cc(Cl)c(O)c(Cl)c3)nc2c1N[C@H]1CC[C@H](CN(C)C)CC1
Outline: as §1

ralimetinib = compound: CC(C)(C)Cn1c(N)nc2ccc(-c3[nH]c(C(C)(C)C)nc3-c3ccc(F)cc3)nc21 [ralimetinib]
Outline: as §1

[2] = compound: CC(C)(O)CC(=O)NCCn1ccc2ncnc(Nc3ccc(Oc4cccc(C(F)(F)F)c4)c(Cl)c3)c21
Outline: as §1

[3] = compound: CC(C)C1=C2N=C(C=C(N2N=C1)NCC3=CC=CC=C3)NCCCCCCN
Outline: as §1

[4] = compound: CC1=C(C(CC(=O)N1)C2=CC=C(C=C2)C(F)(F)F)C(=O)NC3=C(C=C4C(=C3)C=NN4)F
Outline: as §1

[5] = compound: CC1=C(C2=C(C=C1)C(=O)C3=CC=CC=C3N2CCCN)C
Outline: as §1

[6] = compound: CC1=C(C=C(C=C1)NC(=O)C2=CC(=CC=C2)C(C)(C)C#N)NC3=CC4=C(C=C3)N=CN(C4=O)C
Outline: as §1

[7] = compound: CC1=C(C=C(C=C1)NC(=O)C2=CC(=CC=C2)N(C)C)NC(=O)C3=CC=C(C=C3)O
Outline: as §1

[8] = compound: CC1=CC=C(C=C1)SC2=C3C=C(SC3=CN=C2)C(=O)N
Outline: as §1

Sequence of UniProt Q9Y2V7 (Q9Y2V7 whole entry, looked up): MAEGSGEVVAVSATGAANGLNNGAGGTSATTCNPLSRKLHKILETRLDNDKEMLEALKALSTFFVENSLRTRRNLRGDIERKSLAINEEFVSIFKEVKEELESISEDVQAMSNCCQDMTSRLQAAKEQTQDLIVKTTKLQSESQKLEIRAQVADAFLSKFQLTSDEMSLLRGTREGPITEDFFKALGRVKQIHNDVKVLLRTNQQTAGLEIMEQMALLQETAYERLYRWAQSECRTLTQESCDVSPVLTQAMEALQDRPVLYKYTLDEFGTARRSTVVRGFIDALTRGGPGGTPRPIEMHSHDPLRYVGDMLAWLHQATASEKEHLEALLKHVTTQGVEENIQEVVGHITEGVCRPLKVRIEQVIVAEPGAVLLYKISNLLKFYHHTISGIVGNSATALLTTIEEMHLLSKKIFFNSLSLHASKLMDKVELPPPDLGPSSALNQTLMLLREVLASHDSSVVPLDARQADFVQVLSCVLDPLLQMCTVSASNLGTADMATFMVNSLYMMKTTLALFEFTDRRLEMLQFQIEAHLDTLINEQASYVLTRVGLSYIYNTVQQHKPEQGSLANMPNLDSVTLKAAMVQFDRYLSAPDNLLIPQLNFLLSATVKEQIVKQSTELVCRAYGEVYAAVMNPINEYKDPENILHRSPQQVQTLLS
Sequence of UniProt Q16850 (Q16850 whole entry, looked up): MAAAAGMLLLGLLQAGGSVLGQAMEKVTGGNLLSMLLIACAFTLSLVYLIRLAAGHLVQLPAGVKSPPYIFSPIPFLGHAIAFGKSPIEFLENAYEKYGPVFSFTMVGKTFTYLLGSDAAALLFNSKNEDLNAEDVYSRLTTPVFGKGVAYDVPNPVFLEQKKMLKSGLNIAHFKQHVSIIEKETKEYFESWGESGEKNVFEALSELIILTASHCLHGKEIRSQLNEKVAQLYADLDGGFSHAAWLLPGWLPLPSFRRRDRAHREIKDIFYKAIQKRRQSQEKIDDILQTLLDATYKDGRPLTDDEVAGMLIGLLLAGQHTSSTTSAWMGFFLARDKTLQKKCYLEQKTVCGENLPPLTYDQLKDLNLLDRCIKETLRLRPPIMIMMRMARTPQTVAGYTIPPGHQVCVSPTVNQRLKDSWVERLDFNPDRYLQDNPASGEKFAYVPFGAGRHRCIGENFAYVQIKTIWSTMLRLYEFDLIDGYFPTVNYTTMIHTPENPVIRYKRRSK
Sequence of UniProt Q5EBM0 (Q5EBM0 whole entry, looked up): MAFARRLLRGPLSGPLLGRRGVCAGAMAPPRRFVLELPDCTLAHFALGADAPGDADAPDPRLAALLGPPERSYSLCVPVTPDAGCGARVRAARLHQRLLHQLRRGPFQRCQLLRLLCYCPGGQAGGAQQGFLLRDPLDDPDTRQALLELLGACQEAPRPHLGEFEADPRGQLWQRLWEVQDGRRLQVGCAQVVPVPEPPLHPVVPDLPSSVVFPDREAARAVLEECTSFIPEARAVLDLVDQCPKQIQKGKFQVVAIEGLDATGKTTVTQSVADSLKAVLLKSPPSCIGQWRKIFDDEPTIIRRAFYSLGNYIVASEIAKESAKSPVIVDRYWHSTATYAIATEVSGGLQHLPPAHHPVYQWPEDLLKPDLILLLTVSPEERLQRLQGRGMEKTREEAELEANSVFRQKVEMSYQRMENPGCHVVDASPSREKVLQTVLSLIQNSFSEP
Sequence of UniProt P39880 (P39880 whole entry, looked up): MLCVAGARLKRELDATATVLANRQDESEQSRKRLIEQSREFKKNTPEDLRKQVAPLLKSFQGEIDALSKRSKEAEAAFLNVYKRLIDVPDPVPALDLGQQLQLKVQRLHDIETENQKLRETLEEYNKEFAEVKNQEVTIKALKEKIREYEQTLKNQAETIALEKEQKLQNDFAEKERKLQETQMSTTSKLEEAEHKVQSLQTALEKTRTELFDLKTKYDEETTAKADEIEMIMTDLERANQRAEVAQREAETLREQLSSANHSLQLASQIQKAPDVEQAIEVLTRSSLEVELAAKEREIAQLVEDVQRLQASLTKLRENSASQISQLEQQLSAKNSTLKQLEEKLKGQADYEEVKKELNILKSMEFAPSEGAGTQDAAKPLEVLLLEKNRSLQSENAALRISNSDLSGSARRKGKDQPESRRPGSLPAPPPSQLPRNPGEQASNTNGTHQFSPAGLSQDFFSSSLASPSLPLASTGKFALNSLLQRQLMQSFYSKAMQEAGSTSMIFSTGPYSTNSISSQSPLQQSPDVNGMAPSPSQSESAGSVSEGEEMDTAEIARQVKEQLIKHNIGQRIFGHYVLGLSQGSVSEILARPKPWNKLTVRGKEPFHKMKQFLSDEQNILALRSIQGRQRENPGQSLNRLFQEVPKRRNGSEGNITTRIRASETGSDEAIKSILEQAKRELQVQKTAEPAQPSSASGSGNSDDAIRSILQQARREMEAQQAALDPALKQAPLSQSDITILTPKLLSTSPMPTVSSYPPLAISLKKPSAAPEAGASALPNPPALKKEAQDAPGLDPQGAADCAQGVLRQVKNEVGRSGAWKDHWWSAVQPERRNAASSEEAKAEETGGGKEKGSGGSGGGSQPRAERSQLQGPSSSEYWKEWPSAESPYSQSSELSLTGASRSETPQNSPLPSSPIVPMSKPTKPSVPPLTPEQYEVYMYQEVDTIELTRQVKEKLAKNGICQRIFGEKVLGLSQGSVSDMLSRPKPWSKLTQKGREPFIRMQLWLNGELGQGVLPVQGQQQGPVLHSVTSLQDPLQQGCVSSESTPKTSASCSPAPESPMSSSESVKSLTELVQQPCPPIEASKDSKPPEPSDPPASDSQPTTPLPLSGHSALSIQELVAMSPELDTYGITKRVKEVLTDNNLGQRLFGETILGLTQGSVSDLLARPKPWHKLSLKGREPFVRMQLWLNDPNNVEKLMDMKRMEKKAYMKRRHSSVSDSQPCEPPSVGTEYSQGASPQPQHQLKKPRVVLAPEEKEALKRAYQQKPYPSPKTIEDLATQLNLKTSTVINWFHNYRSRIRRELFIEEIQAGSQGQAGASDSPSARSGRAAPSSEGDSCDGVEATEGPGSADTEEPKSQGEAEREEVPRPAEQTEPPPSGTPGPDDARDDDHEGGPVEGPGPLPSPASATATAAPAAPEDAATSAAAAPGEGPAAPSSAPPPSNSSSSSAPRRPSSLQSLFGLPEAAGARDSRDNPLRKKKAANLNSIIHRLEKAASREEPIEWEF
Sequence of UniProt Q9UHI6 (Q9UHI6 whole entry, looked up): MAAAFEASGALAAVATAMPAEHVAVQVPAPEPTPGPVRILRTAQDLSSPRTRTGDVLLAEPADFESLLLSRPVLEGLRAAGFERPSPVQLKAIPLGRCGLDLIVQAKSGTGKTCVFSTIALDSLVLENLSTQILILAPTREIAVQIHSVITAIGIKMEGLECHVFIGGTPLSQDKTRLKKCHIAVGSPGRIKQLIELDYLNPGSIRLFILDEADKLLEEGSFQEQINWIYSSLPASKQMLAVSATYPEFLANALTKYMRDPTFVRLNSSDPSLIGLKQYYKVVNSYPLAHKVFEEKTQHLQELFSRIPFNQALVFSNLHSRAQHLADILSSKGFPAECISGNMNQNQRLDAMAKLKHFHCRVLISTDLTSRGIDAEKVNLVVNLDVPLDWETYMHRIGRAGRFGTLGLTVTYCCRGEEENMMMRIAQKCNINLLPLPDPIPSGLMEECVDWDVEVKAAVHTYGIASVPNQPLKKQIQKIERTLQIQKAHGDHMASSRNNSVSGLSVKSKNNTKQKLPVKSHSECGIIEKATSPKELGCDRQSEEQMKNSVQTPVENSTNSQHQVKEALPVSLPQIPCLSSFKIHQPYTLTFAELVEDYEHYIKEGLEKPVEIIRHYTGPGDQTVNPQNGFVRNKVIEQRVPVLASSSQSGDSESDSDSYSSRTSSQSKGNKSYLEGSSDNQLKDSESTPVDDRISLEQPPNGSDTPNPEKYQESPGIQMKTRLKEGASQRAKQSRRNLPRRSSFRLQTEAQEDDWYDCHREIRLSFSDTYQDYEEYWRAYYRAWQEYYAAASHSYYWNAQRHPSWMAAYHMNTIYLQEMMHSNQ
Sequence of UniProt Q6PJW8 (Q6PJW8 whole entry, looked up): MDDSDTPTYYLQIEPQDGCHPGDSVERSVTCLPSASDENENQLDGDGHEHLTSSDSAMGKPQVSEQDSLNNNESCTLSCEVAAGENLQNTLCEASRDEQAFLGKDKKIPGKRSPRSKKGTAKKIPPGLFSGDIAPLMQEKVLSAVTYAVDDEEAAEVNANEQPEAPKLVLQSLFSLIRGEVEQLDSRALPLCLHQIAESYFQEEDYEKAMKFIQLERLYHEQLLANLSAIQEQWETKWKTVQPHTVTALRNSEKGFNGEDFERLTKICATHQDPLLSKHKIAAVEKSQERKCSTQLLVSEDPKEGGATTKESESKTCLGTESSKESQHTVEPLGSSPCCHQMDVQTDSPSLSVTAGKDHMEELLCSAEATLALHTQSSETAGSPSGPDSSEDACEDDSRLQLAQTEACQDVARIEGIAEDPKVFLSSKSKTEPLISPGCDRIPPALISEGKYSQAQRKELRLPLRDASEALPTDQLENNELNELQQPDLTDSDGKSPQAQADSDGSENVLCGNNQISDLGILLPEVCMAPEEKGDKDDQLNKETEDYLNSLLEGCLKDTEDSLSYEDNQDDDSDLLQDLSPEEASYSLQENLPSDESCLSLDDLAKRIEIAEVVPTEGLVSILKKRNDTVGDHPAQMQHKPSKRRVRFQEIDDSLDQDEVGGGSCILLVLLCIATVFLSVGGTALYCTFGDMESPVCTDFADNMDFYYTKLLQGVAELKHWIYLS
Sequence of UniProt Q96MX0 (Q96MX0 whole entry, looked up): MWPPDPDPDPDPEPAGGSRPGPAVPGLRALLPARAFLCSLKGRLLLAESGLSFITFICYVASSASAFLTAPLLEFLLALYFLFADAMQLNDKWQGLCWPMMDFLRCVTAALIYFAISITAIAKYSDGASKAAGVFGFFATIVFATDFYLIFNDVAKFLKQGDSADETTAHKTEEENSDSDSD
Sequence of UniProt Q8WUH1 (Q8WUH1 whole entry, looked up): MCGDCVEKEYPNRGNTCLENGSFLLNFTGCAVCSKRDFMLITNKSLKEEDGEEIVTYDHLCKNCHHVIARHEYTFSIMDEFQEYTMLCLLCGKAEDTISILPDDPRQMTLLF

Target	log2 fold change (ibrutinib)	log2 fold change [1]	log2 fold change (ralimetinib)	log2 fold change [2]	log2 fold change [3]	log2 fold change [4]	log2 fold change [5]	log2 fold change [6]	log2 fold change [7]	log2 fold change [8]
DDX20 (UniProt Q9UHI6)	-0.01	0.017	0.029	-0.029	-0.03	-0.011	0.004	-0.006	0.044	0.01
DIAPH3 (UniProt Q9NSV4)	0.012	0.093	0.086	-0.032	-0.066	0.043	0.005	-0.011	0.038	-0.035
CTPS2 (UniProt Q9NRF8)	0.021	0.006	0.017	-0.026	-0.011	0.008	-0.004	0.009	0.005	-0.009
CIC (UniProt I3L1Q4)	0.005	–	–	–	–	–	–	–	–	–
COTL1 (UniProt Q14019)	0.038	0.001	-0.025	0.049	-0.007	-0.055	0.02	-0.019	-0.015	-0.004
CNP (UniProt P09543)	0.024	0.01	0.028	0.019	0.022	0.042	0.038	-0.018	-0.015	0.01
CWC22 (UniProt Q9HCG8)	0.027	-0.007	0.007	-0.002	-0.005	0.06	0	-0.002	0.028	-0.009
DDA1 (UniProt Q9BW61)	0.108	-0.003	0	0.019	-0.072	0.028	0.022	0.01	0.018	-0.017
DHRS13 (UniProt Q6UX07)	-0.106	-0.003	0.094	-0.111	-0.073	0.082	-0.292	0.03	-0.009	0.111
CXorf38 (UniProt Q8TB03)	0.054	0.015	-0.008	-0.007	0.062	-0.095	0.016	-0.002	-0.015	0.025
CNST (UniProt Q6PJW8)	0	0.006	0.031	0.022	0.012	0.176	-0.01	-0.035	0.006	-0.002
DHRS11 (UniProt Q6UWP2)	0.028	-0.008	0.028	-0.014	0.048	-0.005	-0.029	0.007	0.015	0.03
CMTM3 (UniProt Q96MX0)	-0.036	0.036	0.093	0.104	-0.022	0.052	-0.06	0.06	-0.039	-0.016
COL6A5 (UniProt A8TX70)	0.046	-0.023	-0.083	-0.141	0.018	0.063	-0.038	0.108	-0.011	-0.053
CUX1 isoform 3 (UniProt P39880)	0.073	0.002	0.003	-0.061	0.017	-0.022	0.003	-0.051	0.012	0.005
CMPK2 (UniProt Q5EBM0)	0.012	0.045	-0.012	0.012	0.026	0.014	0.027	0.009	-0.018	-0.01

Target	log2 fold change (ibrutinib)	log2 fold change [1]	log2 fold change (ralimetinib)	log2 fold change [2]	log2 fold change [3]	log2 fold change [4]	log2 fold change [5]	log2 fold change [6]	log2 fold change [7]	log2 fold change [8]
DONSON (UniProt Q9NYP3)	0.059	0.002	-0.033	0.074	-0.022	-0.071	-0.037	0.062	-0.096	-0.013
DPH5 isoform 5 (UniProt Q9H2P9)	0.043	-0.027	-0.031	0	0.298	-0.034	-0.111	-0.007	-0.037	0.04
CYP51A1 (UniProt Q16850)	0.601 (active)	-0.025	-0.025	0.101	0.038	-0.017	-0.031	-0.093	0.014	-0.099
CMSS1 (UniProt Q9BQ75)	-0.012	-0.016	-0.002	-0.011	0.047	-0.015	0.027	-0.059	0.019	-0.004
COG3 (UniProt Q96JB2)	0.026	-0.008	0.052	-0.042	-0.04	0.006	-0.019	0.02	0.044	0.02
DLGAP5 (UniProt Q15398)	0.004	0.02	-0.018	0.005	-0.036	-0.009	-0.007	-0.012	0.016	-0.003
CKS1B (UniProt P61024)	0.049	0.01	-0.161	-0.034	0.011	0.055	0	-0.059	0.003	-0.012
DENND6A (UniProt Q8IWF6)	0.014	0.064	0.052	-0.047	0.037	0.002	-0.03	0.001	0.022	0.051
CHUK (UniProt O15111)	0.034	0.04	0.063	0.071	0.014	-0.047	-0.014	-0.013	0.009	-0.016
COX20 isoform 2 (UniProt Q5RI15)	0.28	0.017	0.084	0.032	-0.003	-0.007	-0.04	0.003	0.001	-0.023
COG6 (UniProt Q9Y2V7)	-0.003	0.005	0.016	-0.059	-0.028	-0.017	0.016	0.004	0.033	0.021
COG5 isoform 2 (UniProt Q9UP83)	0.061	-0.036	0.074	-0.027	0.037	-0.005	0.04	-0.016	0.073	0.052
DHCR7 (UniProt Q9UBM7)	-0.026	0.016	0.071	-0.042	-0.018	0.01	-0.007	-0.017	-0.011	-0.002
CHURC1 isoform 2 (UniProt Q8WUH1)	0.055	0.05	0.027	-0.077	0.07	-0.065	0.057	0.085	-0.102	0.004
CIC (UniProt I3L2J0)	0.036	0.044	0.055	-0.083	0.013	0.054	-0.044	0.029	0.02	0.028
